# Screening results as filed in PubChem BioAssay.
# Rv3671c inh: Rv3671c serine protease inhibitors, primary screen, biochemical, fluorescence polarization, M. tuberculosis H37Rv; actives 0.048% (n = 320,000); P9WHR9; inhibition, % at 5.96 µM; AID 2606, 2010; in the data active means inhibition above about 38%;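 further: extracellular domain of Rv3671c used as enzyme; 0% = enzyme with DMSO and 100% = no enzyme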
# Mtb FBA inh: Mtb FBA enzyme inhibitors, primary screen, biochemical, fluorescence, strain H37Rv; purified M. tuberculosis FBA, fluorescence read-out; inhibition, % at 1 µM; actives 2.3% (n = 360,000); in the data active means inhibition above about 27%;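 further: 0% = vehicle and 100% = reference inhibitor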
# Target sequence (P9WQA3 whole entry, looked up): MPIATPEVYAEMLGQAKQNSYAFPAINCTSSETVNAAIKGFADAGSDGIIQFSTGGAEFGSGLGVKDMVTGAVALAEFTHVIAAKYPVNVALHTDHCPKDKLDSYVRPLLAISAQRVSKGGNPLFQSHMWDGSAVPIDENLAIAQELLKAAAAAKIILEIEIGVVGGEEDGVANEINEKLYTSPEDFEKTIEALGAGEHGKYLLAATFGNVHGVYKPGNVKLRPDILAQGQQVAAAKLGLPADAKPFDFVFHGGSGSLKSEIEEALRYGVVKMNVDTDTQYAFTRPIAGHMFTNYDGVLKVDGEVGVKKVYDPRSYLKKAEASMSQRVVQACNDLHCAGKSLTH
# UGM FP inh: M. tuberculosis UGM enzyme inhibitors, primary screen, biochemical, fluorescence polarization, single point. UDP-galactopyranose mutase (Mycobacterium tuberculosis (strain ATCC 25618 / H37Rv)), …. purified UGM, fluorescence polarization probe displacement. inhibition, % at 10 µM. actives 0.06% (n = 320,000). AID 504406, 2011; in the data active means inhibition above about 10%, passing the limit was not always enough
# GDH-TPI counter: GDH-TPI coupling enzyme inhibitors, primary screen, artefact control for M. tuberculosis FBA inhibitor project, biochemical, absorbance, full deck | GDH-TPI coupled enzyme counterscreen, NADH absorbance | inhibition, % at 4.8 µM | actives 1.2% (n = 360,000); in the data active means inhibition above about 30%;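 further: 0% = DMSO wells and 100% = wells lacking the enzyme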
# * = called active by the depositor; ? = inconclusive; . = no result shown; + = active, no number. This is a sample that favours compounds with a hit; in the whole collection about 3.5% have one here.
SMILES,Rv3671c inh,Mtb FBA inh,UGM FP inh,GDH-TPI counter
Cc1c(NS(=O)(=O)c2cccc(C(=O)OCC(=O)c3ccc(Cl)cc3)c2)c(=O)n(-c2ccccc2)n1C,.,-1,.,0
CCCOc1ccccc1C1NC(=O)NC(C)=C1C(=O)OCCOCC (stereo unspecified),4,-2,-2,-4
CCCc1cc(NCCCO)n2c(nc3ccccc32)c1C#N,-1,+,0,7
S=c1nc(-c2ccccc2)n(CCN2CCOCC2)c2c1CCCC2,0,4,5,51*
O=c1ccn([C@@H]2O[C@H](CNCc3ccccc3OCc3ccc(Cl)cc3Cl)[C@@H](O)[C@H]2O)c(=O)[nH]1,.,1,.,.
COc1ccc2cc(-c3ccccc3)c(=O)oc2c1,4,+,0,30
CCOc1ccc(C2C(C#N)=C(N)SC(N)=C2C#N)cc1OC,-19,.,0,.
O=C(Oc1cc2oc(=O)c3c(c2cc1Cl)CCCC3)c1ccco1,-4,+,0,15
O=[N+]([O-])c1ccc(S(=O)(=O)Nc2ccc(-c3ccccc3)cc2)cc1,.,1,.,4
CNC(=O)c1cc2cc(OC)ccc2n1CCN(Cc1ccccc1)Cc1ccccc1,-8,1,0,1
COc1ccc(NCC(=O)N/N=C/C=C\c2ccccc2)cc1,-8,-1,-2,31*
CCN(CC)S(=O)(=O)c1ccc(NC(=O)COC(=O)CNS(=O)(=O)/C=C/c2ccccc2)cc1,-15,0,2,1
Cc1ccc2nc(C3CCCCC3)c(Cc3cccc(F)c3)n2c1,.,14,.,.
COC(=O)c1ccccc1-c1ccc(/C=N/NC(=O)c2cc3ccccc3o2)o1,-26,5,0,52*
O=C(NNc1c2ccccc2nc2ccccc12)c1ccc(Cl)cc1,-2,18,2,10
O=C(N/N=C/c1ccc[nH]1)c1cc2ccccc2cc1O,25,-2,1,37*
O=C(Nc1ccc2nn(-c3ccccc3)nc2c1)c1ccco1,-18,16,0,33*
O=C(/C=C/c1cccc(Cl)c1)NCc1ccccc1,-4,4,-1,1
CNc1ccccc1C(=O)OCC(C)=O,-9,62*,4,7
O=C(N=C1SC2CS(=O)(=O)CC2N1Cc1ccccc1)C1CC1 (stereo unspecified),.,-2,.,3
COc1cccc(OC)c1C(=O)NC(=S)N1CCCCC1c1cccnc1 (stereo unspecified),-4,0,0,1
COC(=O)c1nc2nc(-c3cccs3)cc(C(F)(F)F)n2n1,5,+,-1,18
O=C(Nc1ccc2c(c1)OCO2)C1Cc2c(-c3ccccc3Oc3ccccc3)ccnc2O1 (stereo unspecified),.,-2,.,-1
O=C(Nc1ccc(S(=O)(=O)Nc2nccs2)cc1)c1cnc(Cl)c(Cl)c1,-18,0,3,6
COc1ccc(N2CCN(CCNC(=O)c3c(C)cc(=O)oc3C)CC2)cc1,0,2,.,40*
SMILES,Rv3671c inh,Mtb FBA inh,UGM FP inh,GDH-TPI counter
O=C(CNC(=O)c1ccc(C(F)(F)F)cc1)NC1CC1,-3,-1,0,1
Cc1ccc(C(=O)N/N=C\c2cccn2C)cn1,-1,2,-1,54*
CCCCCn1c(=O)c(C(=O)Nc2ccccc2S(N)(=O)=O)c(O)c2ccccc21,-5,2,65*,3
CN(C(=O)c1cc(-c2cccs2)nn1-c1ccccc1)C1CCS(=O)(=O)C1 (stereo unspecified),.,-4,.,1
Cc1cc(C)c(C)c(S(=O)(=O)N2CCC(C(=O)NCc3cccs3)CC2)c1C,.,3,.,-3
C/C(=N\Nc1ccccn1)c1ccc(Br)s1,-6,0,-1,38*
Cc1nc(NC(=O)C(C)Oc2cccc(Cl)c2)sc1C(=O)N(C)C (stereo unspecified),-6,1,-3,-4
Cc1cc(NCCCOC(C)C)n2c(nc3ccccc32)c1C#N,-2,190*,0,4
Nc1c(C(=O)NCc2ccco2)c2nc3ccccc3nc2n1CCc1ccc(F)cc1,-102,28*,-1,4
COc1ccc2c(C)c(Cl)c(=O)oc2c1,5,153*,1,16
Cc1nc(NC(=O)/C=C/c2ccccc2)sc1C(=O)N(C)C,-4,1,1,15
CC(=O)C1=C(O)C(=O)N(c2ccc(C(=O)O)cc2)C1c1ccc([N+](=O)[O-])cc1 (stereo unspecified),-3,-2,2,21
CC1(C(=O)NS(=O)(=O)c2ccccc2C(F)(F)F)CCN1C(=O)c1cccc(F)c1 (stereo unspecified),.,0,.,7
COc1cc(-c2nnc(-c3ccncc3)o2)ccc1OCc1ccccc1,-3,3,0,-6
COc1cccc(C(=O)OCC(=O)Nc2cc(C)on2)c1OC,9,1,1,6
O=C(c1ccccc1)c1ccc(O)cc1O,-7,2,?,52*
CC(Oc1ccc2cc(-c3ccccc3)c(=O)oc2c1)C(=O)NCC1CCC(C(=O)O)CC1 (stereo unspecified),-5,+,6,36*
Cc1noc(C)c1CSCC(=O)Oc1ccc(N(C)S(=O)(=O)c2ccc(Cl)cc2)cc1,-4,-1,-1,3
CCOCCCNC(=O)c1cc2c(=O)n3cccc(C)c3nc2n1C,-3,15,-1,14
CCOC(=O)c1c(C)[nH]c(C(=O)N/N=C/c2ccc(OC)c(OC)c2)c1C,-9,-3,0,43*
O=C(c1ccoc1)N1CCN(c2cc(-c3cccnc3)nc3cc(-c4cccc(Cl)c4)nn23)CC1,.,12,.,10
CC(C)C(=O)Nc1ccc2nn(-c3ccccc3)nc2c1,-4,+,-2,23
O=C(N=Nc1c(O)[nH]c2ccccc12)Nc1ccccc1,.,2,.,31*
COc1ccc(CC(N)c2csc(Nc3ccc(C(C)=O)cc3)n2)cc1 (stereo unspecified),.,3,.,38*
CN(C)c1ccc(C=NCC2(O)CCOC(C)(C)C2)cc1 (stereo unspecified),5,2,2,48*
SMILES,Rv3671c inh,Mtb FBA inh,UGM FP inh,GDH-TPI counter
COc1ccc(NC(=O)c2sc3nc(-c4cccnc4)ccc3c2N)cc1OC,-2,-1,7,43*
CCOc1cc(C2Nc3ccccc3C(=O)N2c2ccccc2OC)ccc1O (stereo unspecified),-1,24,2,8
Cc1ccc(C(=O)N/N=C\c2ccc(-c3ccc(Cl)cc3)o2)cn1,4,2,4,31*
COCCOC(=O)c1c(N)n(Cc2ccco2)c2nc3ccccc3nc12,1,150*,1,30
Cc1ccc(CCNC(=O)C2CCCN(S(=O)(=O)c3c(C)noc3C)C2)cc1 (stereo unspecified),-3,3,2,7
COC(=O)Cc1c(C)c2ccc(OC(C)C)cc2oc1=O,-8,+,-1,30
CC(=O)C1=C(O)C(=O)N(Cc2ccccc2)C1c1cccs1 (stereo unspecified),6,1,1,31*
COc1ccc(-c2nc(C#N)c(NCc3ccc(C)cc3)o2)cc1OC,3,144*,0,3
